This note sets out measurements from PubChem BioAssay (EPA / NIEHS).

Structures are written as SMILES. Inconclusive results are not listed. Active and inactive are the calls of the source. Rule for the calls: active = hit-call score of the fitted dose curve at least 0.9, where 1 is the maximum; inconclusive = response in the unintended direction; inactive = score below 0.9.

In the test the target is bovine Estrogen Receptor (ER), ESR1 (gene 407238) (UniProt P49884). As to the kind of experiment: NVS_NR_bER: NovaScreen (NVS) Nuclear Receptor Binding Assay for bovine Estrogen Receptor (ER) (AID 2283345).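 Note: actives lower the bound radioligand count which means they displace the ER ligand.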 On the procedure: NVS_NR_bER is a biochemical, single-readout assay that uses extracted gene-proteins from Bovine uterine membranes in a tissue-based cell-free assay. Measurements were taken 18 hours after chemical dosing in a 96-well plate.NVS_NR_bER is one of one assay component(s) measured or calculated from the NVS_NR_bER assay. It is designed to make measurements of radioligand binding, a form of binding reporter, as detected with scintillation counting signals by Lysate-based radiodetection technology.Data from the assay component NVS_NR_bER was analyzed into 1 assay endpoint. This assay endpoint, NVS_NR_bER, was analyzed in the positive analysis fitting direction relative to DMSO as the negative control and baseline of activity. Using a type of binding reporter, loss-of-signal activity can be used to understand changes in the binding as they relate to the gene ESR1. Furthermore, this assay endpoint can be referred to as a primary readout, because the performed assay has only produced 1 assay endpoint. To generalize the intended target to other relatable targets, this assay endpoint is annotated to the nuclear receptor intended target family, where the subfamily is steroidal.
bovine Estrogen Receptor (ER), ESR1 (gene 407238), sequence (P49884 whole entry, looked up): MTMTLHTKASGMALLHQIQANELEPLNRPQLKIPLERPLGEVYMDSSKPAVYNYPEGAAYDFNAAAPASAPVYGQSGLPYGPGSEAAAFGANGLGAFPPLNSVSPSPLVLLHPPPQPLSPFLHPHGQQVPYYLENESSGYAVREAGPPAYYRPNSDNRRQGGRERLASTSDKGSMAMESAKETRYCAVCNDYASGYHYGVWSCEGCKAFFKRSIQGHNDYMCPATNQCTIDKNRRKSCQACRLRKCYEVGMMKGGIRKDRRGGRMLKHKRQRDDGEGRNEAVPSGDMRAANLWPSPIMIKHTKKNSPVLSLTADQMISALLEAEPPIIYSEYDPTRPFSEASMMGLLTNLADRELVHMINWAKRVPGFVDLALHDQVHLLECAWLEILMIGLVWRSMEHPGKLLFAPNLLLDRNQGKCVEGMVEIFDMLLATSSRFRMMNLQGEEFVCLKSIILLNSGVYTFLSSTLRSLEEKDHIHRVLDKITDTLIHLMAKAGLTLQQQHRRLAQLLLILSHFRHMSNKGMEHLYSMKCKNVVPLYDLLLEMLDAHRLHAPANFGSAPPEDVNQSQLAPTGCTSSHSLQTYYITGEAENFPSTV
Binding assays used specific radioligands (tritiated, iodinated) with non-radioactive competitive displacement ligands in agonist or antagonist protocols (as indicated) and various reference compounds and inhibitors to titrate specific binding to receptors and transporters. Most enzyme assays (CYPs, kinases, phosphatases, proteases, HDACs) used recombinant protein and specific substrates (fluorescence mostly, some colorimetric and radioactive) and inhibitors, followed by a biochemical separation of substrate and product. All assays for the biochemical HTS were initially run in duplicate at a single concentration (10 uM for CYP450 assays and 25 uM for all others). […] Each assay was run with positive and negative controls, and concurrent controls on every plate. The follow-up (secondary) screen tested active chemical-pairs in concentration series, as well as a few additional assays not tested in the primary screen, some selected negative inactives, and several cases re-run in the concentration series for confirmatory purposes.
`COc1ccc(N)cc1N`: the result was inactive.

As to `CC(Oc1ccc(Oc2ncc(C(F)(F)F)cc2Cl)cc1)C(=O)O` (centres undefined), the compound was classed as inactive.

For `O=[N+]([O-])c1cc(C(F)(F)F)c(Cl)c([N+](=O)[O-])c1Cl`, the compound was called inactive.

In the case of `COP(=O)(OC)Oc1ccc([N+](=O)[O-])cc1`, the outcome was inactive.

Take `[Hg+2].[I-].[I-]`: the outcome was inactive.

One may read the AC50 as the concentration at which the activity in the assay is half-maximal. For `COP(=S)(NC(C)C)Oc1ccc(C)cc1[N+](=O)[O-]` (centres undefined), the AC50 is 9.3 µM (active).

`O=C(O)c1cc[c]([Hg][Cl])cc1`: the result was inactive.

As to `CC(=O)[O][Pb]([c]1ccccc1)([c]1ccccc1)[c]1ccccc1`, the call was inactive.

For the compound `COc1cc(OC)c(OC)cc1C=O`, the result was inactive.

With `IC(I)=C(I)I`, the outcome was inactive.

As to `O=[N+]([O-])c1ccc(Oc2ccc(C(F)(F)F)cc2[N+](=O)[O-])cc1`, the compound was classed as inactive.

As for `CCOP(=O)(Sc1ccccc1)Sc1ccccc1`, the compound was called inactive.

As to `Oc1ccc(C2(c3ccc(O)cc3)c3ccccc3-c3ccccc32)cc1`, the compound was classed as inactive.

Turning to `c1ccc(P(c2ccccc2)c2ccccc2)cc1`, the compound was called inactive.

As for `c1coc(-c2nc3ccccc3[nH]2)c1`, the call was inactive.

Consider `C[C@]12CCC(=O)C(O)=C1CC[C@@H]1[C@@H]2CC[C@]2(C)C(=O)CC[C@@H]12`, for which the result was inactive.

For `CN(C)C(=O)Nc1cccc(OC(=O)NC(C)(C)C)c1`, the compound was classed as inactive.

In the case of `OC(c1ccc(F)cc1)(c1cncnc1)c1ccccc1Cl` (centres undefined), the call was inactive.

`N#Cc1sc2c(=O)c3ccccc3c(=O)c=2sc1C#N`: the AC50 is 9.58 µM (active).

As for `C=CC(=O)OCCCCO`, the call was inactive.

In the case of `O=C1C(Cl)=C(Cl)C(=O)C(Cl)=C1Cl`, the compound was classed as inactive.

In the case of `CCOP(=S)(OCC)Oc1cnc2ccccc2n1`, the result was inactive.

For the compound `c1cc(OCC2CO2)ccc1Cc1ccc(OCC2CO2)cc1` (centres undefined), the outcome was inactive.

For `[Cd+2].[Cl-].[Cl-]`, the result was inactive.
